Max activity data for 77 molecules are collected here from PubChem BioAssay AID1259418 (Broad Institute, 2018).

Structures are written as SMILES. About 840 (25%) of roughly 3,400 compounds were called active. About 11% were inconclusive and are not listed. The list is a sample of the results. Results with a measured potency or affinity are listed apart. Values without a mark were called inactive.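 The calls were made as follows: active = fitted half-maximal concentration of signal decrease at or below twice the sample's top tested concentration; inconclusive = flat curve between -70 and -30 percent, or poor fit; inactive = flat within 30 percent, signal rise, or potency above limit.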

The test is described as follows: inhibitors of Toxoplasma growth in IFN-γ-primed HeLa – cell-based, ME49Luc, luciferase, 72 h, dose response (AID 1259418). The settings on record: T. gondii ME49Luc in IFN-y HeLa, stronger effect = lower value, -100% = high-dose IFN-γ control wells; at 19.5 µM unless noted.
Regarding `Cc1nc(-c2cc(S(=O)(=O)N3CCCCC3C)c(C)s2)sc1C` (configuration not stated), the max activity was -14.7% [at 5 µM]. The same measure for `Cc1nc(-c2ccc(F)cc2)sc1-c1ccc(SCc2cccc(C(F)(F)F)c2)nn1`: -7.18% [at 0.16 µM]; for `Cc1cccc(-c2nc(Cn3nnc(-c4nc(-c5ccc(Cl)c(F)c5)no4)c3C)c(C)o2)c1`: 6.89%. The figure for `COc1ccc2c(c1)NC1(CCN(C(=O)Cc3cccs3)CC1)c1cccn1-2` is -16.4% [at 10 µM]; for `COc1cccc(-c2nc3c(s2)CN(S(=O)(=O)c2ccc(Cl)cc2)CC3)c1` it is -9.55% [at 0.16 µM]; for `Cc1ccc(C)c(-c2coc(-c3ccc(NC(=O)c4sccc4C)cc3)n2)c1` it is 16.8% [at 10 µM]. The figure for `Cc1nc(CCNC(=O)[C@H]2CCCN2C(=O)c2ccccc2Cl)cs1` is 13.6% [at 0.35 µM]; for `Cc1oc(-c2cccc(Cl)c2)nc1Cn1nnc(-c2nc(-c3ccc(F)cc3)no2)c1C` it is -12.5% [at 0.16 µM]; for `CCOc1ccc(-c2nc(CN3CCN(C(=O)Nc4ccc(CC)cc4)CC3)c(C)o2)cc1` it is 8.87% [at 1.35 µM]. Turning to `CCOc1ccc(-c2nc(CN3CCN(C(=O)Nc4ccc(C)cc4)CC3)c(C)o2)cc1`, the max activity was -22.9%. The figure for `CCOc1ccc(NC(=O)N2CCN(Cc3nc(-c4ccc(OCC)cc4)oc3C)CC2)cc1` is 8.47% [at 5 µM]; for `CCOc1ccc(-c2nc(CN3CCN(C(=O)Nc4cc(C)cc(C)c4)CC3)c(C)o2)cc1` it is -7.26% [at 0.16 µM]; for `CCOc1ccc(-c2nc(CN3CCN(C(=O)Nc4ccccc4OCC)CC3)c(C)o2)cc1` it is 16%. For `CCOc1ccc(-c2nc(CN3CCN(C(=O)Nc4ccccc4CC)CC3)c(C)o2)cc1`, the max activity is 11.7% [at 2.6 µM]. As for `COc1ccc(OC)c(NC(=O)N2CCN(Cc3nc(-c4cccc(Cl)c4)oc3C)CC2)c1`, the max activity is 24.8% [at 5 µM]. Take `CCOc1ccc(NC(=O)N2CCN(Cc3nc(-c4ccc(C)cc4)oc3C)CC2)cc1`: the max activity is 18.7% [at 2.6 µM]. The figure for `Cc1ccc(NC(=O)COc2nc(C)nc3ccccc23)c(Br)c1` is 23.6%. The same measure for `COC(=O)c1cc(Cl)ccc1NC(=O)COc1nc(C)nc2ccccc12`: 15.7% [at 0.16 µM]; for `Cc1[nH]c2ccccc2c1C(=O)C(=O)NC1CC(=O)N(c2ccccc2)C1` (configuration not stated): 12.7% [at 2.6 µM]. The figure for `Cc1nc(CCNC(=O)C2CCN(S(=O)(=O)c3cnn(C(F)F)c3C)CC2)cs1` is 8.74% [at 0.68 µM]; for `Cc1ccoc1C(=O)N1CC[C@H]2CO[C@@H](CN3CCN(C)CC3)[C@@H]2C1` it is 14.9%. Regarding `COc1cc(OC)c(NC(=O)COc2nc(C)nc3ccccc23)cc1Cl`, the max activity is 39.9%. The figure for `CCc1nc(OCC(=O)Nc2ccccc2OC)c2ccccc2n1` is 14.6% [at 0.35 µM]; for `CSc1cccc(NC(=O)COc2nc(C)nc3ccccc23)c1` it is 16.7% [at 5 µM]. The figure for `CCOc1ccc(-c2nc(CN3CCN(C(=O)Nc4cccc(C)c4)CC3)c(C)o2)cc1` is 6.07%. The figure for `Cc1ccc(-c2nc(CN3CCN(C(=O)Nc4ccc(C)cc4Cl)CC3)c(C)o2)cc1` is 13.8% [at 2.6 µM]; for `CCOc1ccc(-c2nc(CN3CCN(C(=O)Nc4ccccc4Cl)CC3)c(C)o2)cc1` it is 227%; for `CCOc1ccc(-c2nc(CN3CCN(C(=O)Nc4ccc(C)c(Cl)c4)CC3)c(C)o2)cc1` it is 18% [at 0.16 µM]. As to `Cc1ccc(C(=O)Nc2c(C(=O)N3CCN(c4ncccn4)CC3)[nH]c3ccccc23)cc1`, the max activity is 15.6% [at 0.68 µM]. The figure for `COc1cccc(CNC(=O)COc2nc(C)nc3ccccc23)c1OC` is 25.6%; for `COc1ccc(-c2nc(Nc3cc(C)cc(C)c3)c3ccccc3n2)cc1` it is -19.1% [at 0.35 µM]; for `Brc1ccc(Nc2c3ccccc3nc3ccccc23)cc1` it is 36.4% [at 5 µM]. The same measure for `CN1CCN(C(=O)c2nn(C)c3c2CCN(S(C)(=O)=O)C3)CC1`: 18.7% [at 10 µM]; for `O=C(Cc1ccccn1)N1CC(=O)N2[C@H](C1)[C@@H](c1ccc(C#CCC3CCCC3)cc1)[C@@H]2CO`: 6.79% [at 0.3 µM].

With `Cc1ccc(-c2coc(-c3ccc(NC(=O)NCc4cccc(F)c4)cc3)n2)c(C)c1`, the max activity was 17.3%. With `Cc1ccc(C)c(-c2coc(-c3ccc(NC(=O)Nc4ccccc4F)cc3)n2)c1`, the max activity is -23.6% [at 0.16 µM]. The figure for `Cc1ccc(-c2coc(-c3ccc(NS(=O)(=O)c4cccc(Cl)c4)cc3)n2)cc1C` is -24.2% [at 0.35 µM]. Consider `CCc1c(C)sc2c1CCN(Cc1nc(-c3cccc(C)c3)oc1C)C2c1ccccc1` (configuration not stated), for which the max activity is 5.74% [at 10 µM].

In the case of `COc1ccc(CCNC(=O)CC2Nc3c4ccccc4nc(=S)n3C2=O)cc1OC` (configuration not stated), the max activity is 17% [at 0.16 µM].

On to `CCc1ccc2c(c1)cc(S(=O)(=O)c1ccccc1)c(=O)n2CC(=O)NCc1ccc(F)cc1`, for which the max activity is 15.5%. With `Cc1ccc(C(=O)Nc2ccc(-c3nc(-c4ccc(C)cc4)co3)cc2)cc1`, the max activity was 113% [at 10 µM].

With `O=C(CCn1nnc2cc(-c3noc(-c4cccc5[nH]ccc45)n3)ccc21)N1CCCC1`, the max activity was 43%. The same measure for `Cc1cc(C)c(NS(=O)(=O)c2cc3c4c(c2)CCC(=O)N4CCC3)c(C)c1`: 8.39%; for `Cc1cccc(C)c1NS(=O)(=O)c1cc2c3c(c1)CCC(=O)N3CCC2`: -22%.

For the molecule `Cc1ccc(NS(=O)(=O)c2cc3c4c(c2)CCC(=O)N4CCC3)c(C)c1`, the max activity is 4.48% [at 2.6 µM]. The same measure for `O=C1CCc2cc(S(=O)(=O)Nc3ccc4c(c3)OCCO4)cc3c2N1CCC3`: -30% [at 0.16 µM]. The figure for `O=C1CCc2cc(S(=O)(=O)NCc3ccc4c(c3)OCO4)cc3c2N1CCC3` is -19.9% [at 2.6 µM]; for `Cc1ccc(NS(=O)(=O)c2cc3c4c(c2)CCC(=O)N4CCC3)cc1C` it is -11.9%. The same measure for `COc1ccc(CNS(=O)(=O)c2cc3c4c(c2)CCC(=O)N4CCC3)cc1`: -13.1% [at 10 µM]; for `CCOc1cccc(-c2noc(-c3nnn(Cc4nc(-c5ccccc5)oc4C)c3C)n2)c1`: 8.01%; for `COc1ccc(-c2nc3c(s2)CN(S(=O)(=O)c2cccc(Cl)c2)CC3)cc1`: -9.33% [at 2.6 µM]. For `COc1ccc(-c2nc(Cn3nnc(-c4nc(-c5ccccc5Cl)no4)c3C)c(C)o2)cc1`, the max activity is -7.3% [at 1.35 µM].

Take `CCCCc1ccc(Nc2ncnc3c2cnn3-c2ccccc2)cc1`: the max activity was -7.99% [at 0.68 µM]. The same measure for `COc1ccc(NC(=O)CN2CCC3(CC2)N=C(c2ccc(F)cc2)C(=O)N3)cc1Cl`: -24% [at 0.16 µM]; for `CCc1nc(OCC(=O)Nc2ccccc2CC)c2ccccc2n1`: 28.5%; for `O=C(CC1CCCC1)Nc1ccc2c(c1)CCC(=O)N2`: 12.2%. The figure for `Cc1oc(-c2cccc(Cl)c2)nc1Cn1nnc(-c2nc(-c3ccccn3)no2)c1C` is -10.2% [at 5 µM]; for `COc1ccccc1-c1ccc(C2[C@@H]3CN(C(=O)c4ccncc4)C[C@H]2N3)cc1` (some centres not stated) it is 32.2%.

For the molecule `COc1ccc(C(=O)N2CCC3(CC2)Nc2cc(F)ccc2-n2cccc23)cc1`, the max activity is -22% [at 0.16 µM]. Take `COc1ccc(-c2ccc(C3[C@@H]4CN(C(=O)c5cnccn5)C[C@H]3N4)cc2)cc1` (some centres not stated): the max activity is 10.5% [at 10 µM]. The same measure for `CCOC(=O)CSc1nc(NCc2ccc(OC)cc2)c2ccccc2n1`: 20.1% [at 10 µM]; for `Cc1ccc2c(c1C)-n1cccc1C1(CCN(C(=O)Cc3ccc(F)cc3)CC1)N2`: 11.4% [at 0.68 µM]; for `O=C(Nc1cncc(-c2nc3ccccc3o2)c1)c1cccc(Cl)c1`: 14.2% [at 0.16 µM]. The figure for `COc1ccc(S(=O)(=O)N2CCCCN3[C@H](C2)[C@@H](c2ccc(C#CCC(C)C)cc2)[C@@H]3CO)cc1` is 177% [at 10 µM]. For `Cc1cccc(NC(=O)N2CCc3nc(-c4ccccc4)sc3C2)c1`, the max activity was -11.3% [at 0.35 µM]. The figure for `CCOc1ccc(CC(=O)Nc2ccc(-c3nc(-c4ccccc4)co3)cc2)cc1OCC` is 30.5% [at 10 µM]; for `Cc1ccc(NC(=O)CN2CCC3(CC2)N=C(c2ccc(F)cc2)C(=O)N3)cc1C` it is -13.8% [at 1.35 µM].

Turning to `COc1ccccc1-c1nc(Cn2nnc(-c3nc(-c4ccc(C(F)(F)F)cc4)no3)c2C)c(C)o1`, the max activity is 8.9%.

For the molecule `COc1cccc(NC(=O)Nc2ccc(-c3nc(-c4ccccc4)co3)cc2)c1`, the max activity is 66.2%. The figure for `C=CCO[C@@H]1CCN(c2cc(OC)ncn2)[C@H]1Cc1cnn(C)c1` is 25.2%; for `CC=Cc1ccc2n(c1=O)C[C@H]1[C@H](CO)[C@@H](C(=O)Nc3ccc(-c4ccccc4)cc3)[C@@H]2N1C(=O)CC` (mixture of isomers) it is 25.5%. The same measure for `Clc1ccc(CSc2nc(NCCc3ccccc3)c3ccccc3n2)cc1`: 29.6% [at 2.6 µM]. The same measure for `COc1ccc(CNc2nc(SCc3ccccc3Cl)nc3ccccc23)cc1`: 17.2%. As to `Clc1ccc(CSc2nc(NCc3ccccc3)c3ccccc3n2)cc1`, the max activity was 30.6% [at 2.6 µM]. The same measure for `Clc1ccc(CNc2nc(SCc3ccc(Cl)cc3)nc3ccccc23)cc1`: 7.58% [at 2.6 µM]; for `Clc1cccc(CSc2nc(NCCc3ccccc3)c3ccccc3n2)c1`: -7.56% [at 0.16 µM]. The figure for `COc1ccc(CCNc2nc(SCc3cccc(F)c3)nc3ccccc23)cc1OC` is 12% [at 5 µM].
